Experimental data reported in PubChem BioAssay (NCATS).
Values joined by “and” are separate entries in the source; they are usually repeats but may differ in a detail not shown here. Equal values may be shown once. Results filed as inconclusive are left out. Active and inactive are the calls of the source. Unless noted, calls come from the whole dose curve; as a rule, active = well fitted curve in the direction sought with a large enough effect; inconclusive = small, poorly fitted or top-dose-only effect, or another doubt; inactive = no such curve, though single readings can be large; an effect the other way counts as inactive or inconclusive.

Legend:
[1] = target: Peroxisome proliferator-activated receptor gamma (Homo sapiens) (UniProt P37231); assay: qHTS assay for small molecule agonists of peroxisome proliferator-activated receptor gamma signaling (AID 588536; active = well fitted curve in the direction sought with a large enough effect in the signal ratio, with a control signal flat, not every such curve was filed as active; the % refers to the signal ratio;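 note: 0% = DMSO basal wells and 100% = rosiglitazone at 2 µM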); conditions: HEK293 PPARg-UAS-bla, beta-lactamase ratio, 16 h, percent of rosiglitazone response, DMSO as zero; series mostly up to 76.7 µM
Summary of the method: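 Beta-lactamase reporter read-out: CCF4 fluorescence (ex 405, em 460/530 nm) after 2 h at RT. HEK293 GeneBLAzer cells were treated for 16 h at 37 C. Hill fits gave EC50 and efficacy versus 2 uM rosiglitazone (100%) and DMSO (0%).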

[2] = target: Thyroid hormone receptor beta (Homo sapiens) (UniProt P10828); assay: qHTS assay for small molecule agonists of thyroid hormone receptor beta signaling (AID 588545; calls by dose curve); conditions: TR-UAS-bla GripTite HEK 293, beta-lactamase ratio, agonist mode, 18 h, percent of T3 response, DMSO as zero; series mostly up to 76.7 µM
Summary of the method: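 Cells (2500/well) were seeded, incubated 4 hrs at 37 C, dosed with a compound series, incubated 18 hrs, loaded with CCF4 dye for 2 hrs at RT, then read for fluorescence. Data were scaled between DMSO (0%) and 10 nM T3 (100%).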

[3] = qHTS assay for small molecule activators of the p53 signaling pathway (AID 651743; active = well fitted activation curve with a large enough effect in the signal ratio, not every such curve was filed as active; the % refers to the signal ratio; note: % of control where 0% means no effect); conditions: HCT-116 p53RE-bla, beta-lactamase FRET ratio, 16 h; activation: hits give high values
Summary of the method: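 Here HCT-116 cells with an integrated p53-responsive beta-lactamase gene were incubated with compounds (16 hours, 37 C) after a 5-hour plating period; beta-lactamase activity was detected as fluorescence intensity via B/G FRET substrate.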

[4] = Cell Viability - Mesenchymal (AID 546); conditions: mesenchymal cells viability, qHTS; activity change, negative = cytotoxicity: at 91.7 µM (top of the series);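 note: cells exposed to compound for 40 hours before reading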
Summary of the method: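 In this qHTS cytotoxicity format, glomerulus-derived human mesenchymal kidney cells received compound for 40 hr, then luciferase-based ATP quantitation. Concentration-response data were fitted with the Hill equation.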

[5] = Cellular Toxicity (caspase-3) Jurkat (AID 655); conditions: Jurkat caspase-3 activation, luminescence, DMSO = 0%, tamoxifen = 100%; at 92.2 µM (top of the series);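 note: cells exposed to compound for 16 h at 37 °C before reading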
Summary of the method: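 Jurkat cells (5000/well) in complete medium exposed 16 h at 37 C; caspase-3/7 activity read by Caspase-Glo luminescence after 20 min at room temperature. Normalized to DMSO and 100 uM tamoxifen; AC50 from Hill fits.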

[6] = Cellular Toxicity (caspase-3) BJ (AID 658); conditions: BJ fibroblasts, luminescence, normalized: DMSO 0%, staurosporine 100%; series mostly up to 91.7 µM
Summary of the method: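 Plated BJ cells (1000/well) rested 5 hr, received compound for 16 hr at 37 °C, then Caspase-Glo 3/7 reagent for 1 hr at room temperature before luminescence reading.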

[7] = Cellular Toxicity (caspase-3) MRC-5 (AID 659); conditions: MRC-5 cells, luminescence, normalized: DMSO 0%, 10 µM staurosporine 100%; series mostly up to 91.7 µM
Summary of the method: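 Apoptosis readout in MRC-5 cells: luciferase light generated after caspase 3/7 cleaves a peptide-aminoluciferin substrate, measured post 16 hr compound incubation at 37 °C.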

[8] = Cellular Toxicity (caspase-3) Mesangial (AID 660); conditions: mesangial cells, normalized: DMSO 0%, 100 µM tamoxifen 100%; series mostly up to 91.7 µM;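 note: cells exposed to compound for 16 h before the caspase read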
Summary of the method: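 AC50 values come from Hill-equation fits of caspase 3/7 activation, measured as Caspase-Glo luminescence in human glomerular mesangial cells exposed to compound for 16 h at 37 °C; 100% set by 100 uM tamoxifen.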

[9] = Cellular Toxicity (caspase-3) SK-N-SH (AID 661); conditions: SK-N-SH caspase-3 activation, qHTS, DMSO as zero, staurosporine as full; series mostly up to 91.7 µM
Summary of the method: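 Apoptosis readout in SK-N-SH neuroblastoma: Caspase-Glo 3/7 luminescence following 16 hr treatment in complete culture medium. Normalization used DMSO and 10 uM staurosporine controls.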

[10] = Cellular Toxicity (caspase-3) H-4-II-E (AID 663); conditions: H-4-II-E rat hepatoma; Potency: caspase-3 activation; series mostly up to 92.2 µM;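 note: cells exposed to compound for 16 hr before readout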
Summary of the method: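 Caspase 3/7 activation measured in H-4-II-E cells in complete culture medium after 16 hr treatment at 37 °C, using luciferase-coupled substrate readout; AC50 values come from Hill-equation fits of normalized concentration-response data.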

[11] = Cellular Toxicity (caspase-3) Hek293 (AID 664); conditions: HEK293 caspase-3 activation, DMSO = 0%, 100 µM tamoxifen = 100%; series mostly up to 92.2 µM;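 note: cells exposed to compound for 16 h at 37 °C before readout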
Summary of the method: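 Apoptosis readout: Caspase-Glo 3/7 signal in human HEK293 cells following 16-hour compound incubation. Responses scaled between DMSO baseline and 100 uM tamoxifen.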

[12] = Cellular Toxicity (caspase-3) N2a (AID 665); conditions: N2a cells, luminescence, normalized: DMSO 0%, 10 µM staurosporine 100%; series mostly up to 92.2 µM;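 note: compound exposure lasted 16 h at 37 °C before readout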
Summary of the method: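 Concentration-response qHTS: compound-induced caspase-3/7 luminescence in N2a cells (16 h, 37 °C), relative to DMSO and 10 uM staurosporine controls; AC50 obtained using the standard Hill equation.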

[13] = Cellular Toxicity (caspase-3) NIH 3T3 (AID 666); conditions: NIH 3T3 caspase-3 activation, apoptosis/toxicity, 0% DMSO, 100% is 100 µM tamoxifen; series mostly up to 92.2 µM;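 note: caspase signal read after 16 h compound exposure; 0% = DMSO basal and 100% = 100 µM tamoxifen stimulation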
Summary of the method: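 Activity: caspase-3/7 induction, NIH 3T3 cells, 16 hr treatment at 37°C, luminescent Caspase-Glo detection; AC50 via Hill equation.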

[14] = Cellular Toxicity (caspase-3) Renal Proximal Tubule (AID 667); conditions: renal proximal tubule cells, primary cells freshly taken from rat, solvent-only wells 0%, staurosporine 100%; series mostly up to 91.7 µM;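 note: cells exposed to compound for 16 hours at 37 °C before detection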
Summary of the method: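 Freshly isolated primary rat kidney proximal tubule cells, 1000/well, treated 16 hr at 37 °C, then Caspase-Glo 3/7 luminescence after 1 hr. Normalized to DMSO and 10 uM staurosporine; AC50 from Hill fit.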

[15] = Cell Viability - LYMP2-001 (AID 921); conditions: LYMP2-001 lymphoblastoid cell viability; series mostly up to 92.2 µM;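 note: cells exposed to compound for 24 h at 37 °C; 0% = DMSO only and full inhibition = tetraoctylammonium bromide control wells; nearly all actives have a fitted effect of over 70% in size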
Summary of the method: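 Human lymphoblastoid LYMP2-001 cells, 2500 per well, in complete medium, treated 24 h at 37 C. Viability from cellular ATP by CellTiter-Glo luminescence; AC50 from Hill-equation fits of qHTS concentration-response.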

[16] = MultiTox-Fluor Cytotoxicity Assay - LYMP1-001 - Dead Cells (AID 946); conditions: LYMP1-001 lymphoblastoid cells, dead-cell protease fluorescence; series mostly up to 92.2 µM
Summary of the method: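 Seed 2500 LYMP1-001 cells/well, incubate 5 hr at 37 C; add compound, 16 hr at 37 C; add MultiTox-Fluor reagent, 60 min RT; read dead-cell fluorescence Ex/Em=485/520. Normalize to DMSO and 15 uM tetraoctylammonium bromide.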

[17] = Cell Viability - LYMP1-002 - Assay at 16 hr (AID 948); conditions: LYMP1-002 lymphoblastoid cell viability; series mostly up to 92.2 µM;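 note: 0% = DMSO alone and full effect = 92 µM tetraoctylammonium bromide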
Summary of the method: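 LYMP1-002 human lymphoblastoid cells, 2500/well, were treated with compounds for 16 hr at 37 C in complete medium. Viability was read as intracellular ATP by CellTiter-Glo luminescence, and AC50 was derived from a Hill fit to concentration-response data.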

[18] = MultiTox-Fluor Cytotoxicity Assay - LYMP1-002 - Live Cells (AID 955); conditions: LYMP1-002 lymphoblastoid live-cell protease fluorescence viability; series mostly up to 46.1 µM; note: % is set by controls: 0 for no effect and ±100 for the full control effect
Summary of the method: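 In this qHTS viability format, lymphoblastoid cells (LYMP1-002, human) received compound for 16 hr at 37 C. Fluorogenic GF-AFC cleavage by viable cells was detected at 405/510 nm after 1 h at room temperature.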

[19] = MultiTox-Fluor Cytotoxicity Assay - LYMP1-003 - Dead Cells (AID 961); conditions: LYMP1-003 lymphoblastoid cells, dead-cell protease fluorescence; series mostly up to 92.2 µM; note: nearly all actives have a fitted effect of over 70% in size
Summary of the method: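 LYMP1-003 lymphoblastoid, 2500 cells/well, 5 hr settle then 16 hr cpd at 37 C; MultiTox-Fluor reagent 60 min RT; Ex/Em 485/520 dead-cell signal; norm. DMSO = 0%, 15 uM tetraoctylammonium bromide = 100%; Hill AC50.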

[20] = target: Voltage-gated inwardly rectifying potassium channel KCNH2 (Homo sapiens) (UniProt Q12809); assay: qHTS Assay for Small Molecule Inhibitors of the Human hERG Channel Activity (AID 588834); conditions: U2OS BacMam hERG, FluxOR thallium flux fluorescence; series mostly up to 92.2 µM;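 note: top concentration of the series differs between compounds; % is set by controls: 0 for no effect and ±100 for the full control effect; lower thallium flux fluorescence means stronger hERG block; nearly all actives have a fitted effect of over 50% in size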
Summary of the method: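 Thallium serves as surrogate for K+ influx through BacMam-delivered hERG in U2OS cells. Compounds are added for about 10 minutes after dye loading; stimulation buffer then starts flux, monitored kinetically on FDSS.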

Sequence of Voltage-gated inwardly rectifying potassium channel KCNH2 (Homo sapiens) (Q12809 whole entry, looked up): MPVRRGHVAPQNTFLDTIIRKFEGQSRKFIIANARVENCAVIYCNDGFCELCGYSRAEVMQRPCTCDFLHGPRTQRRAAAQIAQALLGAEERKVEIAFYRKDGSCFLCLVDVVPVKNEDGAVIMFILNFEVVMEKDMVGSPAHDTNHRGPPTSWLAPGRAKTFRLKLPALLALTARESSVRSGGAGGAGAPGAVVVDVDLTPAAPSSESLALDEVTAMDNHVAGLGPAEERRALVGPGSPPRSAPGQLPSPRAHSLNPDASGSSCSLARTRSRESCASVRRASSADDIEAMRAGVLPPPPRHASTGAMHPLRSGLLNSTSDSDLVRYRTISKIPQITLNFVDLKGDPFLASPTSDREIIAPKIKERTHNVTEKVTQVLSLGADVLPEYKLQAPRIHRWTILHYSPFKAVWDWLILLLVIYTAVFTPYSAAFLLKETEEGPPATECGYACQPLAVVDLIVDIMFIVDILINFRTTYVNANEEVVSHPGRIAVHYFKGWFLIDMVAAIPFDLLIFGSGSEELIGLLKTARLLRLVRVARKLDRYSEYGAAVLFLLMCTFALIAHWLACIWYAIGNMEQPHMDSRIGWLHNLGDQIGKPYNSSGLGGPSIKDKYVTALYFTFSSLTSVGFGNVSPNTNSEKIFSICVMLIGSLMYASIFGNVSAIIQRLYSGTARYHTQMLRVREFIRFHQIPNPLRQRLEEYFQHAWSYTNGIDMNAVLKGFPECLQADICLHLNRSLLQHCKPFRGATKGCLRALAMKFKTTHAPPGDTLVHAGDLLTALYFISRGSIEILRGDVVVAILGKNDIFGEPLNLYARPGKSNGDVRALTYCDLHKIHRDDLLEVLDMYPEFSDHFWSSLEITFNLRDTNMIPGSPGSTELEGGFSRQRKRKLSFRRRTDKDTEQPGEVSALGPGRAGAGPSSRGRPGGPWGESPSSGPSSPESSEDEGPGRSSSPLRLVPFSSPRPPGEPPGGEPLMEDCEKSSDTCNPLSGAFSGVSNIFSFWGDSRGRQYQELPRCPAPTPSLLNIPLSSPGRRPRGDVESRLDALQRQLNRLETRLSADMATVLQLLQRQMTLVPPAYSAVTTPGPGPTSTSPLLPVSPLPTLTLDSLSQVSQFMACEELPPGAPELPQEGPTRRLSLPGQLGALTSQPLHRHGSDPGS
Sequence of Thyroid hormone receptor beta (Homo sapiens) (P10828 whole entry, looked up): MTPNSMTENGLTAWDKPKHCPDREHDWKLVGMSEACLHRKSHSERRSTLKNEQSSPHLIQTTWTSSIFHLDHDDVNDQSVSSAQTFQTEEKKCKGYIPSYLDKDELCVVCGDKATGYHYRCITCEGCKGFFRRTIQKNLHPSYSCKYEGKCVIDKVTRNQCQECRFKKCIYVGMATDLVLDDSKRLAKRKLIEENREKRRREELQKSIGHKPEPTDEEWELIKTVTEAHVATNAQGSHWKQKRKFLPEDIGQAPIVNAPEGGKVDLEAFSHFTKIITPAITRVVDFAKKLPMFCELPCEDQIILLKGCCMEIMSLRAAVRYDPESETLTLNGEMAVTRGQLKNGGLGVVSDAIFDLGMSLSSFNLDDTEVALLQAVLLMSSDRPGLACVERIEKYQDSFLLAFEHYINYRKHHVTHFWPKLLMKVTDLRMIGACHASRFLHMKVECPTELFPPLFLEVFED
Sequence of Peroxisome proliferator-activated receptor gamma (Homo sapiens) (P37231 whole entry, looked up): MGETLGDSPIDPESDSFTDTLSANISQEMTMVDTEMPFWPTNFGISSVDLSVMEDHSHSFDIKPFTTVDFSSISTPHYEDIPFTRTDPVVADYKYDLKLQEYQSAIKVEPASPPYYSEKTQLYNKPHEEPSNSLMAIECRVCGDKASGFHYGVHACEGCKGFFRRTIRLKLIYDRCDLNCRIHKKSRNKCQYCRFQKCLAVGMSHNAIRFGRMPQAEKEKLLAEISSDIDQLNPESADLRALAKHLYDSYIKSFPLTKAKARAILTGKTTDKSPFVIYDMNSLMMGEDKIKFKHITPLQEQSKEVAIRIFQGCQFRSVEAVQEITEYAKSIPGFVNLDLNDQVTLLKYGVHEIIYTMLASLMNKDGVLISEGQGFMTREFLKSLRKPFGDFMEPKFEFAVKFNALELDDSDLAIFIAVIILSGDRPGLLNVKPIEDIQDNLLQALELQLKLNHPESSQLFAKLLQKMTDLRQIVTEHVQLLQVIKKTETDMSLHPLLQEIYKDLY

C=CC(C)(CCC=C(C)C)OC(C)=O (stereo unspecified)
inactive: outcome [1] | outcome [2] | activation [3] -1.51%

C=C(C)C1CC=C(C)C(O)C1 (stereo unspecified)
inactive: activity change, negative = cytotoxicity [4] 2.7% | caspase-3 activation [5] -2.18% | outcome [6] | outcome [7] | outcome [8] | outcome [9] | Potency [10] | outcome [11] | outcome [12] | outcome [13] | outcome [14] | Potency [15] | Potency [16] | Potency [17] | Potency [18] | Potency [19] | outcome [1] | outcome [2] | Potency [20] | activation [3] -1.04%

CCCCCCCCCCCCCC(=O)O
inactive: activity change, negative = cytotoxicity [4] 1.41% | caspase-3 activation [5] -2.86% | outcome [6] | outcome [7] | outcome [8] | outcome [9] | Potency [10] | outcome [11] | outcome [12] | outcome [13] | outcome [14] | Potency [15] | Potency [16] | Potency [17] | Potency [18] | Potency [19] | outcome [1] | outcome [2] | Potency [20] | activation [3] -1.59% and 5.08%

C=CCc1ccc(OC)c(OC)c1
inactive: activity change, negative = cytotoxicity [4] -7.19% | caspase-3 activation [5] -0.00061% | outcome [6] | outcome [7] | outcome [8] | outcome [9] | Potency [10] | outcome [11] | outcome [12] | outcome [13] | outcome [14] | Potency [15] | Potency [16] | Potency [17] | Potency [18] | Potency [19] | outcome [1] | outcome [2] | Potency [20] | activation [3] 0.847% and -0.413%

CCCCCCCCCCCC(=O)O
inactive: activity change, negative = cytotoxicity [4] -0.623% and 0.657% | caspase-3 activation [5] -6.31% and -4.32% | outcome [6] | outcome [7] | outcome [8] | outcome [9] | Potency [10] | outcome [11] | outcome [12] | outcome [13] | outcome [14] | Potency [15] | Potency [16] | Potency [17] | Potency [18] | Potency [19] | outcome [2] | Potency [20]
